High-throughput results: PubChem BioAssay, The Scripps Research Institute Molecular Screening Center
Sampled rows, rich in hits. Any-hit rate of the full collection: about 3.4%.
KLK7 zymogen act: proKLK7 zymogen activators, primary screen, biochemical, fluorescence intensity | purified proKLK7, EDANS-DABCYL substrate fluorescence; 100% is mature enzyme control, 0% vehicle | activation, % at 7 µM | hit rate 0.9% among 370,000 | AID 652039, 2013;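 active = activation above the mean of all tested compounds plus 3 SD, computed per campaign excluding outliers beyond control limits, cut at about 13% in these data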
PLCg1 inh: PLC-gamma1 enzyme inhibitors, primary screen, biochemical, fluorescence, purified enzyme; 1-phosphatidylinositol 4,5-bisphosphate phosphodiesterase gamma-1 (Homo sapiens), P19174; fluorogenic substrate; inhibition, % at 12.2 µM; hit rate 0.84% among 370,000; AID 720700, 2013; in the data active = inhibition above about 9.5%
ADAM10 inh: human ADAM10 inhibitors, primary screen, biochemical, QFRET, HTS. Disintegrin and metalloproteinase domain-containing protein 10 (Homo sapiens), O14672. recombinant ADAM10, EDANS/DABCYL FRET peptide cleavage, 3 h. inhibition, % at 7 µM. hit rate 0.62% among 370,000. AID 720582, 2013;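 active = inhibition above a per-campaign cutoff equal to the mean of compounds falling between control-based bounds plus 3 SD, cut at about 20% in these data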
PLCb3 inh: human PLC-beta3 inhibitors, primary screen, biochemical, fluorescence; hit rate 0.18% among 370,000; AID 720704, 2013; inhibition, % at 12.2 µM; 1-phosphatidylinositol 4,5-bisphosphate phosphodiesterase beta-3 (Homo sapiens), Q01970; Purified PLC-beta3, fluorogenic substrate; in the data active = inhibition above about 11%
ADAM17 inh: ADAM17 inhibitors, primary screen, biochemical, QFRET; AID 720648, 2013; inhibition, % at 6.95 µM; hit rate 0.83% among 370,000; Disintegrin and metalloproteinase domain-containing protein 17 (Homo sapiens), P78536; recombinant ADAM17, EDANS/DABCYL FRET peptide cleavage;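 active = inhibition above the mean of compounds lying between control limits plus 3 SD, set per campaign, cut at about 8.5% in these data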
sPLA2-III inh: human group III sPLA2 inhibitors, primary screen, biochemical, QFRET, BODIPY PC-A2 liposome substrate; QFRET BODIPY PC-A2 liposome hydrolysis, fluorescence; inhibition, % at 12.2 µM; hit rate 0.56% among 370,000;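 active = inhibition above mean plus 3 SD of compounds lying within the high and low control bounds, cut at about 19% in these data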
ADAM10 counter: ADAM10 inhibitors, counter-screen for ADAM17 exosite inhibitor project, biochemical, FRET, human ADAM10; shares compounds with ADAM17 inh; recombinant ADAM10, EDANS/DABCYL FRET peptide cleavage, 3 h; inhibition, % at 6.95 µM; hit rate 47% among 2,900; AID 743256, 2014;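 active = mean inhibition over the triplicate runs exceeds the activity threshold set in the earlier primary screen, cut at about 20% in these data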
ADAM17 confirm: ADAM17 inhibitors, hit retest, confirmation, biochemical, QFRET peptide cleavage | recombinant ADAM17, EDANS/DABCYL QFRET peptide cleavage | shares compounds with ADAM17 inh | inhibition, % at 6.95 µM | hit rate 65% among 2,900;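 active = mean inhibition across replicates above the hit cutoff set in the primary screen, cut at about 8.5% in these data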
Large screens that a line does not name were inactive (follow-up assays come after a bar, where shown); ! = a repeat was not active.

OC(CSc1nnnn1-c1ccccc1)Cn1c2ccccc2c2ccccc21 (stereo unspecified)	ADAM17 inh 11 | ADAM10 counter inactive | ADAM17 confirm 10
CC(=O)N1CC=C2C(C#N)=C(N)C(C#N)(C#N)C(C)C2C1 (stereo unspecified)	none
Cc1cc(Oc2cccnc2)ccc1NC(=O)Cc1cn(C)c2ccccc12	none
CCC(C(=O)Nc1cccc(S(=O)(=O)N(C)c2ccccc2)c1)c1ccccc1 (stereo unspecified)	ADAM17 inh 9.3 | ADAM10 counter inactive | ADAM17 confirm 8.7
CCc1cc(-c2nnn(CCC3COCCO3)c2CC)ccc1-c1cn(CCc2c[nH]c3ccccc23)nn1 (stereo unspecified)	ADAM17 inh 8.6 | ADAM10 counter inactive | ADAM17 confirm 9.4
Cc1ccc(S(=O)(=O)N(C(=O)c2ccncc2)c2ccc(OC(=O)c3ccncc3)c3ccccc23)cc1	ADAM17 inh 8.9 | ADAM10 counter 37 | ADAM17 confirm 19
Cc1cc(NC(=O)C(C)Sc2nnc(NCc3ccco3)s2)no1 (stereo unspecified)	none
O=C(NCc1ccccc1)c1onc(CS(=O)(=O)c2ccccn2)c1C(=O)NCc1ccccc1	none
COc1ccc(CNC2CCC23CCCCC3)cc1OC (stereo unspecified)	none (no result: KLK7 zymogen act)
CCCc1ccc(C(C)NC(=S)NCc2ccc(F)cc2)cc1 (stereo unspecified)	ADAM17 inh 9.1 | ADAM10 counter 34 | ADAM17 confirm 17
Cc1ccc(C2=NN(S(=O)(=O)c3ccccc3)C(c3ccccc3O)C2)cc1 (stereo unspecified)	ADAM17 inh 8.9 | ADAM10 counter 42 | ADAM17 confirm 23
O/N=C(\c1ccc(Cl)cc1Cl)c1ncc(C(F)(F)F)cc1Cl	ADAM17 inh 12 | ADAM10 counter 29 | ADAM17 confirm 13
COc1ccc(N2CCN(c3oc(COc4ccccc4Cl)nc3C#N)CC2)cc1	none
CC(=O)C1=CCC(c2ccc(Cl)cc2)N(S(=O)(=O)c2ccc(C)cc2)C1 (stereo unspecified)	ADAM17 inh 12! | ADAM10 counter inactive | ADAM17 confirm inactive
CN1CCN(C(c2ccc(C(F)(F)F)cc2)c2cc(Cl)c3cccnc3c2O)CC1 (stereo unspecified)	ADAM17 inh 12 | ADAM10 counter 36 | ADAM17 confirm 16
CN(CC(=O)Nc1cccc(F)c1)C(=O)c1cn(-c2ccccc2)nc1-c1cccs1	none
O=C(c1ccccc1)N1N=C(c2ccccc2)CC1c1ccccc1O (stereo unspecified)	ADAM17 inh 11 | ADAM10 counter inactive | ADAM17 confirm 10
O=C(C[C@H]1C[C@H](C(=O)N2CCOCC2)[C@@]2(CCC3CCCC3)c3[nH]c4cc(-c5ccco5)ccc4c3CCN2C1=O)NCC12CC3CC(CC(C3)C1)C2	none
CCNS(=O)(=O)c1ccc2nc(NC(=O)/C=C/c3cc(OC)c(OC)c(OC)c3)sc2c1	none
CC1CCC2(CC1)NC(=O)N(CC(=O)NCc1ccc(Cl)cc1)C2=O (stereo unspecified)	none
CC(C)(C)OC(=O)NCCCC[C@H](NC(=O)c1nc[nH]c1C(=O)NC1CCN(C(=O)OC(C)(C)C)CC1)C(=O)OC(C)(C)C	ADAM17 inh 8.9 | ADAM10 counter inactive | ADAM17 confirm inactive
C=CC[n+]1c(-c2ccc(OC)c(OC)c2)csc1NNC(=O)Nc1ccccc1	none
COc1ccccc1C(=O)c1cc2ccc(O)cc2oc1=O	none
NNC(=O)CNc1cccc(Br)c1	none
COc1ccccc1Nc1nc(N)nc(CSC(=S)N2CC(C)CC(C)C2)n1 (stereo unspecified)	ADAM17 inh 12 | ADAM10 counter 30 | ADAM17 confirm 16
CCC(C)NC(=O)C1c2ccccc2C(=O)N1Cc1ccc(F)cc1 (stereo unspecified)	none
CC1CCN(C(=O)c2ncn3c2C(=O)N[C@H](C)C3)CC1	none
O=S(=O)(NCC(Nc1ccccc1)c1ccccc1)c1ccc(Cl)cc1 (stereo unspecified)	ADAM17 inh 9.0 | ADAM10 counter 36 | ADAM17 confirm 21
CC1(C)CC(=O)C2=C(C1)NC1=C(C(=O)c3ccccc31)C2c1cc([N+](=O)[O-])ccc1O (stereo unspecified)	none
COC(=O)c1cc(COc2ccc3ccc(=O)oc3c2)c(C)o1	none
O=C(/C=C/c1ccc2c(c1)OCO2)c1ccc(O)cc1O	ADAM17 inh 9.3 | ADAM10 counter inactive | ADAM17 confirm inactive
CCCCNC(=O)CC1S/C(=N/N=C/c2ccc(OC)cc2)NC1=O (stereo unspecified)	none
COc1ccc2c(c1)[C@@]1(OCCC=C[C@H]1C)C(=O)N2C/C=C(\C)CCC=C(C)C	none
CCN(CC)CCN1C(=O)c2ccccc2NC1c1ccc(N(C)C)cc1 (stereo unspecified)	none
O=C(CCc1nc(-c2ccccc2)no1)NC1CCCCC1	ADAM17 inh 9.0 | ADAM10 counter inactive | ADAM17 confirm inactive
O=S(=O)(c1ccccc1)N(CC(O)Cn1c2ccccc2c2ccccc21)c1ccccc1 (stereo unspecified)	ADAM17 inh 14 | ADAM10 counter inactive | ADAM17 confirm 17
C=CCSC1=C(C#N)C(c2ccccc2Cl)C(C(=O)c2cccs2)C(O)(C(F)(F)F)N1 (stereo unspecified)	ADAM17 inh 8.6 | ADAM10 counter inactive | ADAM17 confirm inactive
CCc1nnc(NS(=O)(=O)c2ccc(NC(=O)c3cccc(Br)c3)cc2)s1	ADAM17 inh 9.6 | ADAM10 counter inactive | ADAM17 confirm inactive
CC1C(=O)N(Cc2cn(CCC3OCCO3)nn2)CCS(=O)(=O)N1Cc1ccc(-c2ccc(F)cc2)cc1 (stereo unspecified)	ADAM17 inh 10 | ADAM10 counter inactive | ADAM17 confirm inactive
Cc1ccc(S(=O)(=O)N2[C@@H](c3cccc(Cl)c3)C(C(=O)O)=CC[C@H]2c2ccc(C(C)C)cc2)cc1	ADAM17 inh 9.0 | ADAM10 counter 26 | ADAM17 confirm 14
